Laboratory results as given in PMC5540273 (PLoS ONE, 2017).

Key:
Conditions in all cases: concentration: 1 μM, replicates: in singlicate; n = 1
[1] = tested on: CDK3
[2] = tested on: CDK4-cyclinD1
[3] = tested on: CDK4-cyclinD3
[4] = tested on: CDK4
[5] = tested on: CDK5
[6] = tested on: CDK7
[7] = tested on: CDK8
[8] = tested on: CDK9
[9] = tested on: CDKL1
[10] = tested on: CDKL2
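Note: KINOMEscan kinase panel screen.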

Structure (SMILES) | %Inh [1] | %Inh [2] | %Inh [3] | %Inh [4] | %Inh [5] | %Inh [6] | %Inh [7] | %Inh [8] | %Inh [9] | %Inh [10]
COC(=O)c1c(-c2ccccc2)c2cc(C)ccc2c(=O)n1Cc1ccccc1 | 0% | 0% | 0% | 0% | 0% | 0% | 5% | 0% | 4% | 0%
Cc1ccc(Oc2ccc(Nc3ncnc4cc[nH]c34)cc2C)cn1 | 0% | 4% | 0% | 29% | 9% | 40% | 0% | 10% | 1% | 0%
COc1cc2ncn(-c3cc(OCc4ccncc4Br)c(C(N)=O)s3)c2cc1OC [GW854278] | 5% | 13% | 0% | 0% | 0% | 0% | 15% | 0% | 14% | 0%
Nc1n[nH]c2nnc(-c3ccccc3)c(-c3ccccc3)c12 [GW554060] | 17% | 2% | 0% | 22% | 0% | 0% | 14% | 0% | 0% | 0%
